In PubChem BioAssay (EPA / NIEHS):
Calls of active or inactive are those of the source. The calls were made as follows: active = hit-call score of the fitted dose curve at least 0.9, where 1 is the maximum; inactive = score below 0.9.

Experiments:
[1] = target: Bile acid receptor (Homo sapiens) (UniProt Q96RI1); test: ATG_IR1_CIS: Attagene CIS-FACTORIAL HepG2 Assay for human Nuclear Receptor Subfamily 1 Group H Member 4 (NR1H4), IR1 submotif (AID 2282946); details: IR1 reporter transcription, actives raise or lower the signal
Bile acid receptor (Homo sapiens), sequence (Q96RI1 whole entry, looked up): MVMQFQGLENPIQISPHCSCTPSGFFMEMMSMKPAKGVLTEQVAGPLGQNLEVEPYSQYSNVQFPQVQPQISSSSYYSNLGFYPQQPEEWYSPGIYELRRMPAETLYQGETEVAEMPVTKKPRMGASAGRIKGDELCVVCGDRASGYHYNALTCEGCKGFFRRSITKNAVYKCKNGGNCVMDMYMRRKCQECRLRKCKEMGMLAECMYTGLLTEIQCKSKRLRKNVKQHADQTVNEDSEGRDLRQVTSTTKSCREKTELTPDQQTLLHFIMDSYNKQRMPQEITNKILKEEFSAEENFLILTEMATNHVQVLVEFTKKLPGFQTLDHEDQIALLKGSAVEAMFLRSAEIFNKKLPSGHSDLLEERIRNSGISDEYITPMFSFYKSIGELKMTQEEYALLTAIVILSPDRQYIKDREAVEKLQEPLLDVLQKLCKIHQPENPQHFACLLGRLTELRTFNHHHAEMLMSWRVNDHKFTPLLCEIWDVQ
How it was run: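 Transient MRTU transfection, HepG2; 24 h dosing; RNA → RT-PCR → 6-FAM primer extension → HpaI digest → capillary electrophoresis fluorescence. Gain/loss of signal fitted relative to DMSO.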

[2] = ATG_ISRE_CIS: Attagene CIS-FACTORIAL HepG2 Assay for human Interferon Regulatory Factor 1 (IRF1) binding to an Interferon-Stimulated Response Element (ISRE) (AID 2282948); details: HepG2 ISRE cis-reporter (Attagene), mRNA transcription readout; actives raise or lower the signal
How it was run: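 Quantitation relies on labelled RT-PCR fragments separated by capillary electrophoresis. Human HepG2 cells bearing cis-promoter reporter constructs were treated 24 h; DMSO served as baseline for bidirectional fitting.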

[3] = ATG_M_32_CIS: Attagene CIS-FACTORIAL HepG2 Assay for M32 Transcription Factor (Internal Marker) (AID 2282949); details: HepG2 Attagene cis-factorial M32 reporter, mRNA; actives raise or lower the signal;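 also: background control marker of the multiplexed CIS panel rather than a real target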
How it was run: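 Following 24 h chemical exposure of HepG2 cells transiently expressing cis-promoter reporter constructs, reporter transcript levels were determined by RT-PCR with fluorescent labelling and capillary electrophoresis, then fitted bidirectionally against DMSO.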

[4] = ATG_M_06_CIS: Attagene CIS-FACTORIAL HepG2 Assay for M06 Transcription Factor (Internal Marker) (AID 2282950); details: HepG2 Attagene CIS-FACTORIAL M06 internal marker reporter; actives raise or lower the signal
How it was run: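 Fluorescence-labelled RT-PCR products from cis-promoter reporter units, cut with HpaI and resolved by capillary electrophoresis, give the signal. Cells are human HepG2, dosed for 24 h. Serves as background control, fitted relative to DMSO.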

[5] = target: Hypoxia-inducible factor 1-alpha (Homo sapiens) (UniProt Q16665); test: ATG_HIF1a_CIS: Attagene CIS-FACTORIAL HepG2 Assay for human Hypoxia Inducible Factor 1 (HIF1A) (AID 2282951); details: HepG2 Attagene cis-factorial HIF1a reporter transcription; actives raise or lower the signal
Hypoxia-inducible factor 1-alpha (Homo sapiens), sequence (Q16665 whole entry, looked up): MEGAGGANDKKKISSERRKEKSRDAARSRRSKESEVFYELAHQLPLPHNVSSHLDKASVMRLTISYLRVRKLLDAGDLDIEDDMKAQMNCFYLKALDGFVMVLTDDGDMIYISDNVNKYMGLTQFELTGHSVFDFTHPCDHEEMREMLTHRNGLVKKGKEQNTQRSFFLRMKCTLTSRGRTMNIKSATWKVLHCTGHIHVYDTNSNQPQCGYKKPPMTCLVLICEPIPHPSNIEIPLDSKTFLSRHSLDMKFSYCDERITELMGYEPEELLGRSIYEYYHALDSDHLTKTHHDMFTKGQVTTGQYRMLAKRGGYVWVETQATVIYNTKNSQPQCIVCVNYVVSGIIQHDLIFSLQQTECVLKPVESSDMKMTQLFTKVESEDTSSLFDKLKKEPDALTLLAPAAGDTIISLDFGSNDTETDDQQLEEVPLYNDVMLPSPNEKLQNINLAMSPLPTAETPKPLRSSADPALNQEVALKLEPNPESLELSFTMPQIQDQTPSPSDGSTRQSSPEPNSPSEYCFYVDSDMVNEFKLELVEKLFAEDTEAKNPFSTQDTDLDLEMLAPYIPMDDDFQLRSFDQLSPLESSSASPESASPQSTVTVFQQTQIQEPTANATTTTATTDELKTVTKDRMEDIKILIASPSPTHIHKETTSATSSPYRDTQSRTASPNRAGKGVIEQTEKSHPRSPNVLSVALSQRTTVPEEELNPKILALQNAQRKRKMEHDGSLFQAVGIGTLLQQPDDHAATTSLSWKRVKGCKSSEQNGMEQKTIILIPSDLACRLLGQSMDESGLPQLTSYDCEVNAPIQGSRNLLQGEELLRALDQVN
How it was run: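 Measures endogenous transcription-factor activity through cis-regulated reporter mRNA in HepG2. Cells dosed 24 h; transcripts quantified by RT-PCR with 6-FAM-labelled products separated by capillary electrophoresis; DMSO serves as negative control.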

[6] = target: Hepatocyte nuclear factor 6 (Homo sapiens) (UniProt Q9UBC0); test: ATG_HNF6_CIS: Attagene CIS-FACTORIAL HepG2 Assay for human Hepatocyte Nuclear Factor 6 (HNF6) (AID 2282952); details: HepG2 Attagene cis-factorial HNF6 reporter transcription; actives raise or lower the signal
Hepatocyte nuclear factor 6 (Homo sapiens), sequence (Q9UBC0 whole entry, looked up): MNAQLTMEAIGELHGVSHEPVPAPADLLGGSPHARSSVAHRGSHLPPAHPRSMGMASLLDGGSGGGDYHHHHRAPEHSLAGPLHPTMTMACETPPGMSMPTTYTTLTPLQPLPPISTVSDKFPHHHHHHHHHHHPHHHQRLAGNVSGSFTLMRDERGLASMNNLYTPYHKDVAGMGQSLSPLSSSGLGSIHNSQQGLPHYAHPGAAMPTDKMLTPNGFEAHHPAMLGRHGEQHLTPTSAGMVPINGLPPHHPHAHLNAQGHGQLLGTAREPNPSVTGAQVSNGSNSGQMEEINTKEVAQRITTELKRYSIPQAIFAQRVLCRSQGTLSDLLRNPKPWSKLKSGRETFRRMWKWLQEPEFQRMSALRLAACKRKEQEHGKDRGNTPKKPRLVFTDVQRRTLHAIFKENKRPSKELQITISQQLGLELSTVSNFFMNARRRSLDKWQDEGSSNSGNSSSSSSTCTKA
How it was run: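 HepG2, transient MRTU transfection (cis promoters); 24 h chemical exposure; total RNA → oligo(dT) RT → PCR → 6-FAM labelling → HpaI cut → CE; bidirectional fit vs DMSO.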

[7] = target: Heat shock factor protein 1 (Homo sapiens) (UniProt Q00613); test: ATG_HSE_CIS: Attagene CIS-FACTORIAL HepG2 Assay for human Heat Shock Transcription Factor 1 (HSE) (AID 2282953); details: HepG2 HSE cis-reporter, Attagene RNA transcription; actives raise or lower the signal
Heat shock factor protein 1 (Homo sapiens), sequence (Q00613 whole entry, looked up): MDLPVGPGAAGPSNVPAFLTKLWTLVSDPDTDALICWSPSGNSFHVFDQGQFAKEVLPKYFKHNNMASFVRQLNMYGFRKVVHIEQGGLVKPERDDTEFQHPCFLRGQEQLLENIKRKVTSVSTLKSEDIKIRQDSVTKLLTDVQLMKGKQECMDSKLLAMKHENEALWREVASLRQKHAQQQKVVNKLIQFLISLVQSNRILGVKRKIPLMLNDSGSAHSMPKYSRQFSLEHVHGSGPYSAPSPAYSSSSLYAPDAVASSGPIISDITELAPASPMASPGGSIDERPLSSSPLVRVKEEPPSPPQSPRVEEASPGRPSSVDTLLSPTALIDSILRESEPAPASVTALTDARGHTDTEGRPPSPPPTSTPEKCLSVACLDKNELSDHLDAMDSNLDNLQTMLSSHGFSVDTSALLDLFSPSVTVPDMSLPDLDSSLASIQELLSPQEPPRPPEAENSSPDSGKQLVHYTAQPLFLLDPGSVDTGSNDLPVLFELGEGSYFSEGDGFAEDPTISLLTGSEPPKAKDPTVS
How it was run: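 After a 24 h incubation with test chemical, transfected HepG2 cells were harvested for RNA; reporter transcripts were measured by RT-PCR and capillary electrophoresis. Values reflect gain or loss of signal relative to DMSO.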

[8] = ATG_MRE_CIS: Attagene CIS-FACTORIAL HepG2 Assay for human Metal Responsive Element (MRE) (AID 2282954); details: HepG2 MRE cis-reporter transcription, Attagene multiplex; actives raise or lower the signal
How it was run: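 HepG2 cells transiently transfected with multiple cis-element reporter units measure endogenous MTF1-driven transcription. After 24 h compound exposure, reporter mRNA is quantified by RT-PCR with 6-FAM labelling, HpaI digestion and capillary electrophoresis; bidirectional fits versus DMSO.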

[9] = ATG_PBREM_CIS: Attagene CIS-FACTORIAL HepG2 Assay for human Phenobarbital-responsive Enhancer Module (PBREM) (AID 2282955); details: HepG2 PBREM cis-reporter, Attagene multiplexed transcription; actives raise or lower the signal
How it was run: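 Fluorescence of labelled reporter cDNA fragments, resolved by capillary electrophoresis, gives mRNA induction in transfected HepG2 cells treated for 24 h; DMSO serves as negative control and baseline.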

[10] = ATG_GRE_CIS: Attagene CIS-FACTORIAL HepG2 Assay for human Glucocorticoid Response Elements (GRE) (AID 2282947); details: HepG2 GRE cis-reporter, Attagene multiplex mRNA; actives raise or lower the signal
How it was run: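 HepG2 cells transiently transfected with multiple cis-promoter reporter units measure endogenous TF activity; 24 h compound exposure. Reporter mRNA quantified by RT-PCR, FAM labelling, HpaI digestion and capillary electrophoresis; bidirectional fit vs DMSO baseline.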

Measured: AC50

C=C(C)C(=O)OCC(C)C
not listed: [9] | [10]
inactive: all other assays above

CCCOCCOCCOCCO
not listed: [9] | [10]
inactive: all other assays above

Cc1ccc(N/N=c2\c(=O)cc/c(=N/Nc3ccc(S(=O)(=O)O)cc3)c2=O)c(C)c1
not listed: [10]
inactive: all other assays above

COc1ccc([C@@H]2CC(=O)c3c(O)cc(O[C@@H]4O[C@H](CO[C@@H]5O[C@@H](C)[C@H](O)[C@@H](O)[C@H]5O)[C@@H](O)[C@H](O)[C@H]4O)cc3O2)cc1OC
not listed: [10]
inactive: all other assays above

CCc1nccnc1C
not listed: [2] | [9]
inactive: all other assays above

CCCCOCCOC(=O)COc1nc(Cl)c(Cl)cc1Cl
inactive: [1] | [10] | [3] | [5] | [7] | [8]

COc1cc(C)ccc1C(C)C
not listed: [9] | [10]
inactive: all other assays above

CCC(C)C=O (stereo not drawn)
not listed: [10]
inactive: all other assays above

CCC(Cc1ccccc1)(C(=O)c1ccc(N2CCOCC2)cc1)N(C)C (stereo not drawn)
inactive: [1] | [3] | [4] | [6]
active: [2] 27.2 µM | [5] 22.9 µM | [7] 65.9 µM | [8] 52.7 µM

OCCc1ccncc1
not listed: [9] | [10]
inactive: all other assays above

O=Cc1ccc(CO)o1
not listed: [10]
inactive: all other assays above

C/C=C\C/C=C/CCCCCCCCOC(C)=O
active: [1] 122 µM | [2] 155 µM | [7] 156 µM | [8] 100 µM
not listed: [10]
inactive: all other assays above

CC(=O)CC(N)=O
not listed: [9] | [10]
inactive: all other assays above

C1=CCCC1
active: [5] 48.6 µM
not listed: [2] | [9]
inactive: all other assays above

O=c1n(CCO)c(=O)n(CCO)c(=O)n1CCO
not listed: [10]
inactive: all other assays above

CCN(CCO)c1cccc(C)c1
not listed: [10]
inactive: all other assays above

CC(=O)Oc1ccc(C(C)=O)cc1
not listed: [10]
inactive: all other assays above

CC(=O)OC1C2(C)CCC(C2)C1(C)C (stereo not drawn)
not listed: [9] | [10]
inactive: all other assays above

CC1=Nc2ccc3ccccc3c2C1(C)C
active: [7] 147 µM | [8] 100 µM
not listed: [9] | [10]
inactive: all other assays above
